From PubChem
Vaccinia mCherry: vaccinia inhibition (mCherry reporter) | Vaccinia virus mCherry reporter infection, fluorescence | Potency, µM (series often up to 36.5 µM), without a hit: at the highest dose activity change, negative = inhibition, most hits filed as inhibitors | actives 0.63% (n = 310,000); calls by dose curve; tested in A549 cells; note: potency is the fitted concentration of half-maximal effect; % is set by controls: 0 for no effect and ±100 for the full control effect; nearly all actives have a fitted effect of over 35% in size
VACV Venus inh: vaccinia inhibition (Venus reporter). Vaccinia virus Venus reporter expression, fluorescence. Potency, µM (top dose mostly 36.5 µM), inactives show at the top dose activity change, negative = inhibition, actives largely listed as inhibitors. actives 0.46% (n = 330,000). AID 720580; calls by dose curve; tested in A549 cells; note: potency is the fitted concentration of half-maximal effect; % is set by controls: 0 for no effect and ±100 for the full control effect; nearly all actives have a fitted effect of over 30% in size
Shiga toxin inh: Shiga toxin inhibition. Vero cells, Shiga toxin protein synthesis inhibition reporter. inhibition, % at 38.7 µM. actives 9.2% (n = 290,000). AID 2315; in the data active = inhibition mostly above about 28%, no sharp cut-off; inactive = mostly below about 43%; note: 0% is about no effect
LASV entry inh: inhibitors of Lassa virus binding or cell entry. Lassa virus pseudotype entry inhibition, cell reporter. AID 540256. actives 1.2% (n = 300,000). Potency, µM (doses to about 37.9 µM), without a hit: at the top dose activity change, negative = inhibition, most hits filed as inhibitors; calls by dose curve; tested in HEK293 cells; note: potency is the fitted concentration of half-maximal effect; % is set by controls: 0 for no effect and ±100 for the full control effect; nearly all actives have a fitted effect of over 50% in size
Marburg entry inh: Marburg virus entry inhibition; Marburg virus pseudotyped entry inhibition, cell reporter; Potency, µM (series often up to 37.8 µM), for the others: top-dose activity change, negative = inhibition, hits mostly inhibitors; actives 1.8% (n = 300,000); calls by dose curve; tested in HEK293 cells; note: potency is the fitted concentration of half-maximal effect; % is set by controls: 0 for no effect and ±100 for the full control effect
CHX counter: counter-screen for Shiga toxin inhibitors: cycloheximide protein synthesis inhibition; cell reporter, cycloheximide protein synthesis inhibition counterscreen; max response, %; actives 12% (n = 300,000); in the data active = max response mostly above about 13%, no sharp cut-off; inactive = mostly below about 14%; note: read at 38.3 µM for the half of the compounds with a filed dose; 0% is about no effect
* hit, by the source's call; i = inactive; ? = inconclusive; / = no result given; + = active, no number; ! = a repeat was not active; [ ] = remark or other dose. This excerpt belongs to a sample that is enriched for hits.

SMILES | Vaccinia mCherry | VACV Venus inh | Shiga toxin inh | LASV entry inh | Marburg entry inh | CHX counter
Cc1nc(-c2cccc(NC(=O)c3cccs3)c2)cs1 | ? | -16% | 33 | 4% | 13%[46.1 µM] | 16*
O=c1c2ccccc2nc(/C=C/c2ccc(Br)cc2)n1CCO | 14%[7.34 µM] | -12%[7.34 µM] | / | ? | ? | /
CCOCCc1nn2c(=O)cc(COC(=O)COc3ccccc3Cl)nc2s1 | -6% | -6% | / | -3%[46.1 µM] | / | /
COc1cccc2cc(/C(=N/O)c3ccc(Br)cc3)oc12 | / | / | -10 | -22% | -29% | 5
C=C1C(=O)O[C@@H]2C[C@@H](C)[C@@H]3C=CC(=O)[C@@]3(C)[C@@H](O)[C@H]12 | ? | 10µM*! | -17 | / | / | -10
COc1ccc(C(=S)N2CCCCC2)cc1Br | -4% | -4% | 11 | -1% | 20%[46.1 µM] | 1
Cc1ccc(-c2nnc(SCc3ccccc3F)o2)cc1 | / | / | 63* | ? | 16µM* | 44*
CCN(Cc1ccccc1)C(=O)c1ccc(CS(=O)c2ccccc2C)o1 (stereo unspecified) | 9%[7.34 µM] | 5%[7.34 µM] | -7 | / | / | -3
Clc1ccc2nc(N3CCCCC3)sc2c1 | i | -7% | 82* | ? | ? | 39*
COc1ccc(OC)c(C(=O)c2ccc(C(=O)Nc3ccc4ccccc4c3)cc2)c1 | -2% | -6% | + | 10µM* | ? | 50*
COc1ccc(OC)c(NC(=O)c2cc3cc(C)ccc3n2C)c1 | -5% | -7% | / | 6%[46.1 µM] | 14%[46.1 µM] | /
Nc1ccn(C2OC(CO)C(O)C2O)c(=O)n1 (stereo unspecified) | 0.089µM*! | -26% | / | / | / | /
COc1ccc(Cn2c(-c3ccc(OC)c(O)c3)nc3ccccc32)cc1O | -1% | -24% | 75* | ? | ? | 27*
CCn1c(SCc2cccc(OC)c2)nc2ccccc2c1=O | -7% | -11% | -2 | ? | ? | 2
CCCc1cc(C(=O)Nc2sc(C)c(CC)c2C#N)no1 | i | -10% | 40 | / | / | 13*
COc1ccc(-n2c(C)cc(/C=N/Nc3nnc(C)n3N)c2C)cc1 | 11µM* | ? | 33 | -17% | ? | 19*
CCCc1cc(C(=O)NC2CCCCC2)no1 | -6% | 1% | 61* | / | / | 62*
COc1ccc(CC(=O)OCC(=O)c2ccc(OC)c(OC)c2)cc1 | 0% | -10% | / | -1% | 8% | /
CCCN1CNc2c(c(=O)[nH]c(=S)n2CCc2ccccc2C)C1 | -13% | -3% | / | / | / | /
CCC(=O)N(CC)c1nc(-c2ccc(OC)cc2)cs1 | / | / | 84* | 12% | ? | 61*
COc1ccc(S(=O)(=O)Nc2ccc3c(c2)C(=O)N([C@@H](C)CO)C[C@H](C)[C@H](CN(C)CC2CC2)O3)cc1 | i | -8% | / | / | / | /
O=C(N/N=C/c1cccc([N+](=O)[O-])c1)c1ccc(Br)cc1 | -3% | -8% | 9 | -4%[46.1 µM] | -20%[46.1 µM] | -4
CC(=O)c1cccc(Nc2ccc(Br)cc2)c1 | 13% | -5% | / | / | / | /
CCn1cc(C(=O)N2CCCC2)c(=O)c2cc(S(=O)(=O)N3CC(C)CC(C)C3)ccc21 (stereo unspecified) | 0% | -13% | -7 | 14%[46.1 µM] | 22%[46.1 µM] | -5
CCOc1ccc(C(=O)N2CCN(c3ccccn3)CC2)cc1OCC | -6% | -13% | -13 | 17% | 8% | 7
SMILES | Vaccinia mCherry | VACV Venus inh | Shiga toxin inh | LASV entry inh | Marburg entry inh | CHX counter
Oc1ccc(Oc2ncc(Cl)cc2Cl)cc1 | -11% | -10% | -10 | 1% | -3% | -3
Cc1nc2cc(NC(=O)N3c4ccccc4CC3C)ccc2n1C (stereo unspecified) | i | -12% | 33* | ? | ? | 19*
O=C(Nc1ccc(C(F)(F)F)cc1)c1ccc2nc[nH]c2c1 | i | -7% | 54* | -1% | ? | 23*
COc1ccccc1C=C1CCc2ccccc2C1=O | 34% | -2% | / | / | / | /
O=[N+]([O-])c1ccc2c(c1)C(=NO)c1cc(Cl)c(Cl)cc1-2 | i | -11% | / | -5%[46.1 µM] | ? | /
CN(C(=O)c1coc(=O)c2ccccc12)c1ccccc1Cl | -7% | -22% | -6 | -14%[46.1 µM] | ? | -3
COc1c(Cl)cc(C(=O)Nc2ccccc2C(=O)O)cc1Cl | -5% | -20% | 19 | ? | ? | 4
Cc1cc(Nc2ccccc2)nc2cc(O)ccc12 | -21% | -10% | 114* | 5% | -25% | 37*
CCCN=Cc1sc2ccc(OCC)cc2c1O | -14% | -21% | 101* | -12% | ? | 41*
COc1cccc2cc(C(=O)N3CCN(C(=O)c4ccco4)CC3)c(=O)oc12 | -14% | -4% | -10 | 7% | 0% | -1
CCOC(=O)c1ccc(NCCOC)c([N+](=O)[O-])c1 | i | -5% | 88* | ? | ? | 40*
CCN(CC(=O)NCc1ccc(Cl)cc1)C(=O)COc1ccc(C)cc1C | -14% | ? | -11 | -19% | ? | -1
Cc1ccc2cn[nH]c2c1NC(N)=S | -22% | 3% | 48* | -3% | -10%[46.1 µM] | 31
Cc1cc(C)cc(N=C2NC(=O)/C(=C/c3cccs3)S2)c1 | / | / | 4 | -4% | 4% | -1
O=c1cc(C(F)(F)F)[nH]c2ccccc12 | / | / | -9 | / | / | -2
CCOC(=O)c1ccccc1NC(=O)N1CCCN(S(=O)(=O)c2ccc3c(ccn3CC)c2)CC1 | -18% | 7% | / | ? | / | /
CC(=O)c1ccc(F)c(-c2cc(C)cc3c2OC(CNC(=O)c2ccnn2C)C3)c1 (stereo unspecified) | -12% | ? | / | / | / | /
NNC(=O)c1sc(-c2ccc(Cl)cc2)cc1N | ? | -20% | 66* | -4%[46.1 µM] | ? | 45*
Cc1cnc(C(=O)Nc2nnc(C(C)C)s2)cn1 | / | / | 71* | 23% | ? | 41*
C=CC1CN2CCC1CC2[C@@H](OC(=O)c1ccc(OC)cc1)c1ccnc2ccccc12 (stereo partly specified) | -28% | -17% | -24 | ? | 11µM* | -7
Cc1[nH]c2ccc(F)cc2c(=O)c1SC(F)(F)C(F)C(F)(F)F (stereo unspecified) | ? | ? | -12 | -28% | -14% | -2
COc1ccccc1C(=O)NNC(=O)c1ccc(F)cc1 | i | -1% | 65* | 8% | 15% | 57*
CCCC(=O)NC(=S)Nc1ccc(NC(=O)c2cccs2)cc1 | / | / | 26 | 0% | 5% | 12*
Cc1ccc2oc(-c3cccc(NC(=O)C4CCCO4)c3)nc2c1 (stereo unspecified) | -8% | -16% | 76* | 4% | 14% | 41*
c1ccc(-c2cc3ncc4c(n3n2)-c2ccccc2OC4)cc1 | -1% | 5% | / | ? | ? | /
CC(C)(C)c1ccc(-c2noc(CCC(=O)NCC3CCCO3)n2)cc1 (stereo unspecified) | / | / | 55 | ? | ? | 43*
CNc1ncnc2c1ncn2[C@H]1CN(Cc2ccc(-c3ccccc3)cc2)C[C@@H](CO)O1 | i | -13% | / | / | / | /
COC(=O)c1ccc(NC(=O)CNC(=O)C2CCCCC2)cc1 | 0% | -18% | -9 | ? | 17% | -9
COc1cc(F)ccc1-c1csc(C(O)(c2ccccc2)C(F)(F)F)n1 (stereo unspecified) | i | -13% | / | / | / | /
